For this experiment, the system named is K562 SF3B1 K700E vs K562 SF3B1 WT. Description: surviving fraction ratio K562 SF3B1 K700E / K562 SF3B1 WT (each relative to DMSO); higher = less selective killing of SF3B1 K700E cells. The following applies: 5 days. Here is the method: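 Drug-sensitivity screen of an in-house 80-compound library in isogenic K562 SF3B1 K700E versus SF3B1 WT cells. 250 cells/well in 384-well plates were exposed 24 h after seeding to 0.5-1000 nM compound for 5 days, and viability was read by CellTiter-Glo. Surviving fraction is relative to DMSO, and the value is the ratio of surviving fraction in K700E to WT cells; the paper calls ratio <0.6 with P<0.01 selective.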

Counter-ions that a name gives are not always drawn.

As for `C[C@]1(O)C[C@@H](c2nc(-c3ccc4ccc(-c5ccccc5)nc4c3)c3c(N)nccn32)C1`, the “surviving fraction ratio K562 SF3B1 K700E / K562 SF3B1 WT” value is, setting by setting: (0.5nM) 0.876; (1nM) 0.823; (5nM) 0.862; (10nM) 0.829; (50nM) 0.861; (100nM) 0.795. For the same molecule, the “surviving fraction ratio K562 SF3B1 K700E / K562 SF3B1 WT” value reads like this: (500nM) 0.804; (1000nM) 0.873.
Take `CN(Cc1cnc2nc(N)nc(N)c2n1)c1ccc(C(=O)N[C@@H](CCC(=O)O)C(=O)O)cc1` [methotrexate]: the “surviving fraction ratio K562 SF3B1 K700E / K562 SF3B1 WT” value is 0.824 (0.5nM); 0.836 (1nM); 0.971 (5nM); 2.8 (10nM); 3.75 (50nM); 4.08 (100nM). For the same molecule, the “surviving fraction ratio K562 SF3B1 K700E / K562 SF3B1 WT” value came to 3.5 (500nM) and 3.58 (1000nM).
In the case of `COc1cccc2c1C(=O)c1c(O)c3c(c(O)c1C2=O)C[C@@](O)(C(=O)CO)C[C@@H]3O[C@H]1C[C@H](N)[C@H](O)[C@H](C)O1` [doxorubicin.HCl], the “surviving fraction ratio K562 SF3B1 K700E / K562 SF3B1 WT” value runs as follows: (0.5nM) 0.974; (1nM) 1.04; (5nM) 0.718; (10nM) 1.07; (50nM) 1.11; (100nM) 0.446. Besides, the “surviving fraction ratio K562 SF3B1 K700E / K562 SF3B1 WT” value reads like this: (500nM) 1.24; (1000nM) 2.24.
In the case of `CNC(=O)c1cc(Oc2ccc(NC(=O)Nc3ccc(Cl)c(C(F)(F)F)c3)cc2)ccn1` [sorafenib], the “surviving fraction ratio K562 SF3B1 K700E / K562 SF3B1 WT” value (0.5nM) amounted to 0.8; the “surviving fraction ratio K562 SF3B1 K700E / K562 SF3B1 WT” value (1nM) turned out to be 0.973; the “surviving fraction ratio K562 SF3B1 K700E / K562 SF3B1 WT” value (5nM) turned out to be 0.87; the “surviving fraction ratio K562 SF3B1 K700E / K562 SF3B1 WT” value (10nM) was found to be 0.956; the “surviving fraction ratio K562 SF3B1 K700E / K562 SF3B1 WT” value (50nM) amounted to 0.915; the “surviving fraction ratio K562 SF3B1 K700E / K562 SF3B1 WT” value (100nM) came out at 1. Besides, the “surviving fraction ratio K562 SF3B1 K700E / K562 SF3B1 WT” value was found to be 0.887 (500nM) and 0.973 (1000nM).
As to `CC[C@@H]1C(=O)N(C)c2cnc(Nc3ccc(C(=O)NC4CCN(C)CC4)cc3OC)nc2N1C1CCCC1`, the “surviving fraction ratio K562 SF3B1 K700E / K562 SF3B1 WT” value is, setting by setting: (0.5nM) 0.867; (1nM) 0.956; (5nM) 0.455; (10nM) 2.45; (50nM) 2.89; (100nM) 2.99. Also, the “surviving fraction ratio K562 SF3B1 K700E / K562 SF3B1 WT” value by setting is: (500nM) 2.76; (1000nM) 2.22.

The values above are taken from the supplement of paper PMC10412459.
